Compounds with a hit are over-represented: about 19% of the library has one in this group of screens.
HT1080 IDH1KD tx: kills HT-1080 cells with IDH1 knockdown; HT-1080 IDH1 knockdown viability, ATP luminescence, 48 h; Potency, µM (series often up to 46.1 µM), most hits filed as cytotoxic; 360,000 tested, 2% active; AID 686971
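% activity derives from luminescence (CellTiter-Glo), normalised to DMSO and no-cell wells. HT-1080-IDH1KD cells, 750/well, had 48 h compound exposure at 37 °C.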
uPA generation: blocks generation of uPA at the cell surface. cell surface uPA generation assay, qHTS. Potency, µM (titrated, usually from 38.3 µM), most hits filed as inhibitors. 330,000 tested, 0.31% active. AID 540303; active = well fitted inhibition curve with a large enough effect; inconclusive = small, poorly fitted or top-dose-only effect; inactive = no such curve, though single readings can be large or run the other way; tested in mouse RAW 264.7 cells; note: nearly all actives have a fitted effect of over 55% in size
HT1080NT lethal: kills 2HG-producing HT-1080-NT fibrosarcoma cells | Potency, µM (series often up to 46.1 µM), usual class: cytotoxic | 360,000 tested, 1.6% active | AID 686970 | HT-1080-NT fibrosarcoma viability, CellTiter-Glo ATP luminescence, 48 h;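 note: NT is the 2HG producing partner of a matched IDH1 knockdown line; nearly all actives have a fitted effect of over 55% in size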
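Compounds were tested in concentration-response format on HT-1080-NT cells for 48 hours at 37 degrees C. Cell viability came from CellTiter-Glo luminescence; curves were classified by r2, response magnitude and activity.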
DT40 TDP1 CPT: growth inhibition of DT40 Tdp1-/-;hTDP1 cells with camptothecin (screen for TDP1 inhibitors) | chicken DT40 Tdp1-/-;hTDP1 cells + 20 nM CPT, ATP luminescence, 48 h | Potency, µM (top dose mostly 46.2 µM), hits mostly inhibitors | 420,000 tested, 12% active; note: nearly all actives have a fitted effect of over 55% in size
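Cell growth measured by CellTiter-Glo luminescence after a minimum 48 h, 37 C compound exposure with 20 nM CPT in Tdp1-knockout DT40 cells stably expressing hTDP1, seeded 400/well; qHTS titration format.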
TDP1 cell noCPT: qHTS for Inhibitors of human tyrosyl-DNA phosphodiesterase 1 (TDP1): qHTS in cells in absence of CPT; 420,000 tested, 15% active; DT40 Tdp1-/- hTDP1 cells, no CPT, ATP luminescence, 48 h; AID 686978, 2013; Potency, µM (doses to about 46.2 µM), hits mostly inhibitors; note: nearly all actives have a fitted effect of over 55% in size
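DT40 Tdp1-/-;hTDP1 cells, no CPT (DMSO vehicle only), 400 cells/well; compounds pin-transferred; ≥48 hr, 37 °C; CellTiter-Glo 30 min RT dark, luminescence read.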
IL1B secr inh: blocks inflammasome-driven IL-1 beta release; THP-1 LPS/ATP IL-1B secretion, AlphaLISA, 16 h; active compounds read low; activity change, % at 57.5 µM; 360,000 tested, 4.7% active; AID 743279; in the data active = activity change below about -50%; inconclusive = mostly about -30% to -49%
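Secreted IL-1B measured by AlphaLISA bead assay after 16 h compound exposure of THP-1 cells; compounds (final up to 57.5 uM) added 1 h before LPS (250 ng/mL) and ATP (1.25 mM) stimulation; lower signal means less secretion.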
Hits are given with their value; [ ] = another dose, or the depositor's remark. Unless noted, calls come from the whole dose curve; as a rule, active = well fitted curve in the direction sought with a large enough effect; inconclusive = small, poorly fitted or top-dose-only effect, or another doubt; inactive = no such curve, though single readings can be large; an effect the other way counts as inactive or inconclusive.

For Cc1ccc(O)c(N=CC2=C(O)c3ccccc3C2=O)c1 the results were HT1080 IDH1KD tx inconclusive, uPA generation inactive, HT1080NT lethal inconclusive, DT40 TDP1 CPT inconclusive, TDP1 cell noCPT 23µM and IL1B secr inh inactive.
Screening Cc1ccc(Cl)cc1NC(=O)NCc1cccnc1 returned HT1080 IDH1KD tx inactive, uPA generation inactive, HT1080NT lethal inactive, DT40 TDP1 CPT inactive, TDP1 cell noCPT inactive and IL1B secr inh inactive.
CN(C)N=Nc1ccc(-c2cn(Cc3ccccc3)cn2)cc1 was read as HT1080 IDH1KD tx inactive, uPA generation inactive, HT1080NT lethal inactive, DT40 TDP1 CPT inactive, TDP1 cell noCPT 26µM and IL1B secr inh inactive.
Screening COc1cc(C(=O)OCCc2cc3ccccc3c(=O)o2)cc(OC)c1OC returned HT1080 IDH1KD tx 7.3µM, uPA generation 1.1µM, HT1080NT lethal 8.2µM, DT40 TDP1 CPT 4.1µM, TDP1 cell noCPT 5.8µM and IL1B secr inh inactive.
`CCOC(=O)[C@]12CCCC=C1N(Cc1cccc3ccccc13)C(=O)[C@H](CC(=O)N1CCN(C(=O)c3ccco3)CC1)C2` gave HT1080 IDH1KD tx inactive, HT1080NT lethal inconclusive, DT40 TDP1 CPT inconclusive, TDP1 cell noCPT inconclusive and IL1B secr inh inactive.
`CN1CCc2c(sc(N)c2C(N)=O)C1` gave HT1080 IDH1KD tx inactive, HT1080NT lethal inactive[9.24 µM], DT40 TDP1 CPT 25.9µM, TDP1 cell noCPT 20.6µM and IL1B secr inh inactive.
Screening O=S(=O)(c1ccccc1Br)N(Cc1ccccc1)CC(O)COCc1ccccc1 (configuration not stated) returned HT1080 IDH1KD tx inconclusive, uPA generation inactive, HT1080NT lethal inconclusive, DT40 TDP1 CPT 23µM, TDP1 cell noCPT inconclusive and IL1B secr inh -61.
`Cc1ccccc1-c1ccccc1CN1[C@@H](C(C)C)COCCS1(=O)=O` gave HT1080 IDH1KD tx inactive, uPA generation inactive, HT1080NT lethal inactive, DT40 TDP1 CPT inconclusive, TDP1 cell noCPT 18µM and IL1B secr inh inactive.
Screening CCOc1cccc2sc(=NC(=O)CCS(=O)(=O)c3ccc(F)cc3)n(C)c12 returned HT1080 IDH1KD tx inactive, uPA generation inconclusive, HT1080NT lethal inactive, DT40 TDP1 CPT inconclusive, TDP1 cell noCPT 16µM and IL1B secr inh inactive.
`CCOC(=O)C1=CCC(c2cccn2C(=O)OC(C)(C)C)N(S(=O)(=O)c2ccc(C)cc2)C1` (configuration not stated) gave HT1080 IDH1KD tx inactive, HT1080NT lethal inactive, DT40 TDP1 CPT inconclusive, TDP1 cell noCPT inconclusive and IL1B secr inh inactive.
`Cc1ccc(N2C(=O)CC(N3CCN(c4ccc(F)cc4)CC3)C2=O)c(C)c1` (configuration not stated) gave HT1080 IDH1KD tx inactive, uPA generation inactive, HT1080NT lethal inactive, DT40 TDP1 CPT inactive, TDP1 cell noCPT inactive and IL1B secr inh inactive.
CCN(CC)C(=O)[C@H]1CC(CC(=O)NCc2cccc(C(F)(F)F)c2)C(=O)N2CCc3c([nH]c4ccc(OC)cc34)[C@]12C (some centres not stated) was read as HT1080 IDH1KD tx inactive, uPA generation inactive, HT1080NT lethal inactive, DT40 TDP1 CPT 16.4µM, TDP1 cell noCPT 14.6µM and IL1B secr inh inactive.
`COc1ccccc1-c1nnc(C2CCN(S(=O)(=O)c3ccc([N+](=O)[O-])cc3)CC2)o1` gave HT1080 IDH1KD tx inactive, uPA generation inactive, HT1080NT lethal inactive, DT40 TDP1 CPT inconclusive, TDP1 cell noCPT inconclusive and IL1B secr inh inactive.
For O=S(=O)(c1cccnc1)N1CCCC(Nc2ccc(F)c(F)c2)C1 (configuration not stated) the results were HT1080 IDH1KD tx inactive, HT1080NT lethal inactive, DT40 TDP1 CPT inconclusive, TDP1 cell noCPT inconclusive and IL1B secr inh inactive.
Screening CN(C(=O)CSc1nc2ccc(NC(=O)c3ccc(F)cc3)cc2s1)c1ccccc1 returned DT40 TDP1 CPT 16µM and TDP1 cell noCPT 15µM.
Screening CCOC(=O)c1c(C)oc2nc(C)nc(N(C)Cc3ccccc3)c12 returned DT40 TDP1 CPT 18.4µM and TDP1 cell noCPT 23.1µM.
Cc1ccc2c(c1)C(c1ccccc1)N(C(=O)c1ccccc1)CC(=O)N2 (configuration not stated) was read as HT1080 IDH1KD tx inactive, uPA generation inactive, HT1080NT lethal inactive, DT40 TDP1 CPT inactive, TDP1 cell noCPT inconclusive and IL1B secr inh inactive.
`CN(C)NC(=O)c1ccc([N+](=O)[O-])s1` gave HT1080 IDH1KD tx inactive, uPA generation inconclusive, HT1080NT lethal inconclusive, DT40 TDP1 CPT inconclusive, TDP1 cell noCPT 16.4µM and IL1B secr inh inactive.
For O=C(Nc1nnc([C@H]2C[C@H](O)[C@@H](CO)O2)s1)Nc1ccccc1Oc1ccccc1 the results were HT1080 IDH1KD tx inactive, HT1080NT lethal inactive, DT40 TDP1 CPT inactive, TDP1 cell noCPT inactive and IL1B secr inh inactive.
CC(=O)Nc1ccc(C(=O)CN2CCN(c3ccccc3)CC2)cc1 was read as HT1080 IDH1KD tx inactive, uPA generation inactive, HT1080NT lethal inactive, DT40 TDP1 CPT inactive, TDP1 cell noCPT inactive and IL1B secr inh inactive.
For O=C(Nc1nnc([C@@H]2C[C@H](O)[C@@H](CO)O2)s1)Nc1ccccc1F the results were HT1080 IDH1KD tx inconclusive, HT1080NT lethal inactive, DT40 TDP1 CPT inactive, TDP1 cell noCPT inactive and IL1B secr inh inactive.
CCOC(=O)c1c(C)oc2c1c(C(c1cccnc1)N1CCOCC1)c(O)c1ccccc12 (configuration not stated) was read as HT1080 IDH1KD tx inconclusive, uPA generation inactive, HT1080NT lethal inconclusive, DT40 TDP1 CPT inconclusive, TDP1 cell noCPT 18µM and IL1B secr inh -110.
For CCN(CC(=O)NCc1ccc(F)cc1)CC(=O)Nc1ccc(S(=O)(=O)N2CCCC2)cc1 the results were HT1080 IDH1KD tx inactive, uPA generation inactive, HT1080NT lethal inactive, DT40 TDP1 CPT inactive, TDP1 cell noCPT inactive and IL1B secr inh inactive.
For O=C(Nc1cc(C(F)(F)F)ccc1N1CCCC1)C1CC(=O)N(Cc2ccccc2)C1 (configuration not stated) the results were HT1080 IDH1KD tx inactive, HT1080NT lethal inactive, DT40 TDP1 CPT inactive, TDP1 cell noCPT inactive and IL1B secr inh inactive.
`Cc1ccc(S(=O)Cc2nc(-c3ccc(C(=O)NCc4cccc(C)c4)cc3)oc2C)cc1` (configuration not stated) gave DT40 TDP1 CPT inactive and TDP1 cell noCPT inconclusive.
COc1ccc(CCN2CCC(CNC(=O)c3cnn(-c4ccccc4)c3C3CCN(C(=O)OC(C)(C)C)CC3)CC2)cc1 was read as DT40 TDP1 CPT 11.6µM and TDP1 cell noCPT 8.2µM.
`Cn1cc(S(=O)(=O)c2cccc(Cl)c2)c(=O)c2cc(F)c(N3CCN(c4ccccc4)CC3)cc21` gave DT40 TDP1 CPT inactive and TDP1 cell noCPT inactive.
`O=c1oc2ccccc2c(Nc2ccc(O)cc2)c1[N+](=O)[O-]` gave HT1080 IDH1KD tx inactive, uPA generation inactive, HT1080NT lethal inactive, DT40 TDP1 CPT inconclusive, TDP1 cell noCPT inactive and IL1B secr inh inactive.
`COC(=O)c1cc2occc2n1CC(=O)Nc1ccc(OC)c(OC)c1` gave HT1080 IDH1KD tx inactive, uPA generation inactive, HT1080NT lethal inactive, DT40 TDP1 CPT inactive, TDP1 cell noCPT inactive and IL1B secr inh inactive.
For CCNc1ncnc2[nH]ncc12 the results were HT1080 IDH1KD tx inactive, uPA generation inactive, HT1080NT lethal inactive, DT40 TDP1 CPT inactive, TDP1 cell noCPT inactive and IL1B secr inh inactive.
`CC1CN(C(NC(=O)c2ccccc2)C(Cl)(Cl)Cl)CC(C)O1` (configuration not stated) gave HT1080 IDH1KD tx inactive, uPA generation inactive, HT1080NT lethal inactive, DT40 TDP1 CPT inactive, TDP1 cell noCPT inactive and IL1B secr inh inactive.
